Results as given in the OligoGym collection.

Biological target: ATP10B
Test: pooled miR-30 sensor sort-seq; sequence = guide strand
Details: shRNA
Further: reference of the scale not given here.

Sequence	sensor-assay potency score (higher = more potent)
TTGAAGAATATCATCTGCCAGT	-0.482
TTTGTCTCTCCATCCAAGCTGG	-0.607
TTTATTGCTTTATCAAAGCGGT	-0.352
TTGGTGTAGACAACAATCTCGC	-0.19
TAAGGTGAGTTGATTCTCCAGA	0.552
TCGCTTAGCATTTTCTTGGTGA	0.0526
TTGATGGTGACCCTCTGCCTGG	-1.45
TTTATCTGGAGTTACATCTTTT	-0.334
TTGACTATCATACTCTTCTGGA	0.0435
TTTGAGATTAGAGACTTCCCAC	0.383
TTCTTGGTGAGAATACTCGCTG	-0.605

Biological target: ATP13A3
Test: as above
Details: shRNA

Sequence	sensor-assay potency score (higher = more potent)
TTCATCAGTAGTCCTCAGCAGC	-0.704
TAAAGCTTTAGCTTCTGTGGTT	-0.122
TTGACATGATCCATTCTCCTTA	-0.0274
TATAACACTGAACAGCTGGAAA	-0.978
TTAATTGCAGCTCTGACACAGG	0.0379
TTCGGTTTCATTGTCTACGTGT	0.717
TTCTTCAGTTGCTTCTTCCAGA	-0.0869
TTGACGTACAAGAAACACCTTC	0.452
TAGATTTTGGACTTGAAACTGG	-0.128
TAGACATAGATTTTGGACTTGA	-0.0415

Biological target: ATP2B3
Test: as above
Details: shRNA

Sequence	sensor-assay potency score (higher = more potent)
TTGTCGGTGGGAGACGACCGGG	-1.43
TTGAAGAACACAAAGACCCTCA	0.724
TTGTAAAGCTTGTCTTCCGGGA	-0.394
TTAAACAAGGACATCAGGGAAC	-0.472
TTTGCTTTTAATATCTATTGGC	0.393
TTGACCAGAAAGATATTCTTGC	0.31
TAAAACATATTTATGAACTGAA	-0.383
TTTTCTTGACAGAGTAAGCTAA	-0.151
TTTTTCAAGAGGATCTCTGAGG	-0.749
AAAAAAAACAACTACAACCTTG	-0.501
TTTATGAACTGAACACAGTTGA	0.503
TTTCTTGACAGAGTAAGCTAAG	-0.513
TATTGTACATAGACCGGCGTGC	0.677
TTGACTGCTTCTGCTCAGGGGT	-0.897
TTCTTTTGAACTCTTGGCCCTG	-0.519
AAAACAACTACAACCTTGCTAC	-0.0751
TTCCTCACCATGTCGTCCCGGT	-0.00689
TTGATCAGAAACTCGGGCGTGG	0.126
TTGGCTTCTTTTGAACTCTTGG	0.325
